Measurements: PubChem BioAssay

Columns and labels:
[1] = inhibitors of PAF-induced NFkB signaling in CF airway cells, dose response, cell-based, uHTS hits, panel, cytotoxicity readout (AID 624344); settings: CF bronchial epithelial cells, PAF-induced NFkB reporter inhibition, with PAF, run 1; at 79 µM (top of the series) unless noted
[2] = as above; settings: CF bronchial epithelial cells, PAF-induced NFkB reporter inhibition, with PAF, run 2; at 79 µM (top of the series) unless noted
[3] = molecular target: Tumor necrosis factor receptor superfamily member 10B (Homo sapiens) (UniProt O14763); experiment: caspase-8 TRAIL sensitization, hit retest, confirmation, cell-based, NB7+caspase-8, with/without TRAIL, luminescence panel (AID 651596); settings: NB7 neuroblastoma + caspase-8, TRAIL sensitization, luminescence viability, with TRAIL, mean of runs, at 10 µM, stronger effect = higher value
Sequence of Tumor necrosis factor receptor superfamily member 10B (Homo sapiens) (O14763 whole entry, looked up): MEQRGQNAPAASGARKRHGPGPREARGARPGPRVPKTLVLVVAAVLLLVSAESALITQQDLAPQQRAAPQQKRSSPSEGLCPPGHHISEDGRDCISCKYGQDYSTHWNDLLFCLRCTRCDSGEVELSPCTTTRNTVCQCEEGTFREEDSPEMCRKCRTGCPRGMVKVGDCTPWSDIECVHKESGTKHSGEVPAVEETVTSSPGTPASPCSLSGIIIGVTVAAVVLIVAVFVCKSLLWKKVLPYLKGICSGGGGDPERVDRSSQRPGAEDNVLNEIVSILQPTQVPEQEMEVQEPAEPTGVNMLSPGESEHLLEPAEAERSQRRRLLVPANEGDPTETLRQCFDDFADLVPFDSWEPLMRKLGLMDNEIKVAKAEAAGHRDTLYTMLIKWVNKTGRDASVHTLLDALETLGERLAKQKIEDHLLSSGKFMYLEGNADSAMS

[4] = as above; settings: NB7 neuroblastoma + caspase-8, without TRAIL, luminescence viability, without TRAIL, mean of runs, at 10 µM

Compound: Cc1ccc(Sc2c(C=O)c3ccccc3n2C)cc1
- inhibition [1]: 105%
- inhibition [2]: 104%

Compound: COc1cc(NC(=O)Cn2ncc(Cl)c(Cl)c2=O)c(C)cc1[N+](=O)[O-]
- inhibition [1]: 97.1%
- inhibition [2]: 91.1%
- activity [3]: 99.2%
- activity [4]: 99.3%

Compound: CC1(C)CC(=O)C(C2C3=C(CC(C)(C)CC3=O)Oc3c(Br)cc(Br)cc32)=C(O)C1 (centres undefined)
- inhibition [1]: 104%
- inhibition [2]: 111%

Compound: C[C@@H]1CC=C[C@H]2[C@H]1C(=O)N(Cc1ccccc1)[C@H]2c1ccc2ccccc2c1Br
- inhibition [1]: 110%
- inhibition [2]: 93.6%

Compound: COc1ccc2c(=O)cc(-c3ccncc3)oc2c1OC
- inhibition [1]: 116%
- inhibition [2]: 103%

Compound: Cc1ccc(NS(=O)(=O)c2ccc(-c3cnc(C4CC4)o3)cc2)c(C)c1
- inhibition [1]: 104%
- inhibition [2]: 111%

Compound: Cc1ccc(CCC(=O)Nc2ncc(Cc3cccc(Cl)c3Cl)s2)o1
- inhibition [1]: 101%
- inhibition [2]: 112%

Compound: COc1ccc(-c2cc(-c3nc4ccccn4c3NCc3ccccc3)ccc2OC)cc1
- inhibition [1]: 105%
- inhibition [2]: 96.6%
- activity [3]: 93.2%
- activity [4]: 88.6%

Compound: COc1ccc2[nH]c(=O)c3c(c2c1)OC(C)(C)C=C3
- inhibition [1]: 105%
- inhibition [2]: 117%

Compound: Cc1nn(-c2nccs2)c2c1C(=O)CC(C)(C)C2Br (centres undefined)
- inhibition [1]: 108%
- inhibition [2]: 115%

Compound: Fc1ccccc1-c1csc(=Nc2cccnc2)n1CCCn1ccnc1
- inhibition [1]: 116%
- inhibition [2]: 94.9%

Compound: COc1ccc(N(CCCN2C(=O)c3cccc4cccc(c34)C2=O)C(=O)c2ccncc2)cc1
- inhibition [1]: 5.78%
- inhibition [2]: 45.8%

Compound: Cn1ncc2c(O/N=C(\N)c3ccc(C(C)(C)C)cc3)ncnc21
- inhibition [1]: 101%
- inhibition [2]: 112%
- activity [3]: 98.5%
- activity [4]: 98.8%

Compound: O=C(NCCN1CCN(c2ccccc2)CC1)c1cccc(Br)c1
- inhibition [1]: 113%
- inhibition [2]: 73.9%
